# Data reported in PubChem BioAssay (NCATS).
# Where “and” joins values, the source holds several entries; their conditions need not be identical. Equal entries are not always repeated. Records with an inconclusive call do not appear. Calls of active or inactive are those of the source. Calls follow the shape of the dose curve; as a rule, active = well fitted cell-killing curve with a large enough effect; inconclusive = small, poorly fitted or top-dose-only effect, or effect the other way; inactive = flat fitted curve, though single readings scatter.
# System: JEG-3
# Experiment: Primary qHTS to identify gynecologic anti-cancer compounds using libraries of approved drugs and bioactive compounds (AID 1345084); also: nearly all actives have a fitted effect of over 55% in size
# Settings: Gynecologic cancer cell panel viability, ATPlite luminescence, 48 h; series mostly up to 57.5 µM; activity change, negative = cytotoxicity: at the top concentration
# How it was run: (§1)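 Five-concentration response, 48 h; readout is ATP-driven luciferase luminescence.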
# % is scaled to controls: 0 for no effect and ±100 for the full control effect; potency is read from the fitted curve at half-maximal effect.
SMILES,"activity change, negative = cytotoxicity",Potency
CCCCCCCCCCCCCCCCCC(=O)OCC(O)CO (stereo not given),-20.4% (inactive),–
CN1[C@@H]2CC[C@H]1CC(OC(=O)c1c[nH]c3ccccc13)C2 (stereo not given in full),–,inactive
CCCOC(C(=O)OC1CCN(C)CC1)(c1ccccc1)c1ccccc1,14.4% (inactive),–
CO/N=C1\CN(c2nc3c(cc2F)c(=O)c(C(=O)O)cn3C2CC2)CC1CN (stereo not given),7.23% (inactive),–
COc1cc2c(cc1OC)C(C(C(=O)N(CCc1ccc(OC)c(OC)c1OC)CCc1ccc(OC)c(OC)c1OC)c1ccccc1)=NCC2 (stereo not given),1.94% (inactive),–
Oc1c(Cl)cc(Cl)cc1Sc1cc(Cl)cc(Cl)c1O,2.87% (inactive),–
O=C1c2ccccc2C(=O)C1c1ccccc1,4.66% (inactive),–
Cc1ccc(O)c2ncccc12,-7.25% (inactive),–
O=C(Nc1ccc(Oc2ccc(Cl)cc2)c(Cl)c1)c1cc(I)cc(I)c1O,21.5% (inactive),–
CC(=O)[C@H]1CC[C@H]2[C@@H]3C[C@H](C)C4=CC(=O)CC[C@]4(C)[C@H]3[C@@H](O)C[C@]12C,-0.419% (inactive),–
O=C(OCC(O)CO)c1ccccc1Nc1ccnc2cc(Cl)ccc12 (stereo not given),6.09% (inactive),–
CCN1CCC[C@H]1CNC(=O)c1c(OC)ccc(Br)c1OC,-1.95% (inactive),–
CC(C)COC(=O)c1ccc(N)cc1,-10.7% (inactive),–
O=C1OCCN1/N=C/c1ccc([N+](=O)[O-])o1,-16.6% (inactive),–
Oc1ccc(O)cc1,-9.61% (inactive),–
C[C@]12C=CC(=O)C=C1CC[C@@H]1[C@@H]2[C@@H](O)C[C@@]2(C)[C@H]1CC[C@]2(O)C(=O)CO,-1.91% (inactive),–
O=C1OC(c2ccc(O)cc2)(c2ccc(O)cc2)c2ccccc21,1.44% (inactive),–
NCCc1ccn[nH]1,17.6% (inactive),–

SMILES,"activity change, negative = cytotoxicity",Potency
COc1cccc2c1C(=O)c1c(O)c3c(c(O)c1C2=O)C[C@@](O)(C(=O)CO)C[C@@H]3O[C@H]1C[C@H](N)[C@H](O)[C@H](C)O1,–,2.82 µM (active)
COC1=CC(=O)C[C@@H](C)[C@]12Oc1c(Cl)c(OC)cc(OC)c1C2=O,-6.1% (inactive),–
CC(CCc1ccccc1)NCC(O)c1ccc(O)c(C(N)=O)c1 (stereo not given),-3.89% (inactive),–
C#C[C@]1(O)CC[C@H]2[C@@H]3CCc4cc(OC5CCCC5)ccc4[C@H]3CC[C@@]21C,-17.7% (inactive),–
CCCCC1=NC2(CCCC2)C(=O)N1Cc1ccc(-c2ccccc2-c2nn[nH]n2)cc1,-2.99% (inactive),–
O=C(CCN1CCC(c2ccccc2)C1)c1ccc2c(c1)OCCO2 (stereo not given),5.35% (inactive),–
C=CCc1ccc(O)c(OC)c1,5.83% (inactive),–
C[C@]12CC[C@@H]3c4ccc(O)cc4CC[C@H]3[C@@H]1C[C@@H](O)[C@@H]2O,-16.9% (inactive),–
O=c1[nH]c(=O)n([C@H]2CCCO2)cc1F,–,inactive
C[C@]12CC[C@H]3[C@@H](CCC4=CC(=O)CC[C@@]43C)[C@@H]1CC[C@@H]2C(=O)CO,3.47% (inactive),–
CC(=O)OCC(=O)NCCCOc1cccc(CN2CCCCC2)c1,-4.59% (inactive),–
OC[C@H]1O[C@@H](n2cnc3c(=S)nc[nH]c32)[C@H](O)[C@@H]1O,–,2.51 µM (active)
CCCCOc1ccc(OCCCN2CCOCC2)cc1,-23.1% (inactive),–
CC(C)n1nc(-c2cc3cc(O)ccc3[nH]2)c2c(N)ncnc21,–,inactive
CCCN1CCCC[C@H]1C(=O)Nc1c(C)cccc1C,5.59% (inactive),–
CC(=O)Oc1ccc2c(c1)CC[C@@H]1[C@@H]2CC[C@]2(C)[C@@H](O)CC[C@@H]12,-18.7% (inactive),–
CC(C)(C)NC(=O)[C@@H]1CN(Cc2cccnc2)CCN1C[C@@H](O)C[C@@H](Cc1ccccc1)C(=O)N[C@H]1c2ccccc2C[C@H]1O,–,inactive
CC(Cc1cccc(C(F)(F)F)c1)NCCOC(=O)c1ccccc1 (stereo not given),-1.29% (inactive),–

# System: OV90
# Experiment: as above
# Settings: Gynecologic cancer cell panel viability, ATPlite luminescence, 48 h; series mostly up to 57.5 µM; activity change, negative = cytotoxicity: at the top concentration
# How it was run: as §1
SMILES,"activity change, negative = cytotoxicity",Potency
CCCCCCCCCCCCCCCCCC(=O)OCC(O)CO (stereo not given),-13.1% (inactive),–
CN1[C@@H]2CC[C@H]1CC(OC(=O)c1c[nH]c3ccccc13)C2 (stereo not given in full),–,inactive
CO/N=C1\CN(c2nc3c(cc2F)c(=O)c(C(=O)O)cn3C2CC2)CC1CN (stereo not given),4.49% (inactive),–
COc1cc2c(cc1OC)C(C(C(=O)N(CCc1ccc(OC)c(OC)c1OC)CCc1ccc(OC)c(OC)c1OC)c1ccccc1)=NCC2 (stereo not given),15.7% (inactive),–
Oc1c(Cl)cc(Cl)cc1Sc1cc(Cl)cc(Cl)c1O,-7.4% (inactive),–
O=C1c2ccccc2C(=O)C1c1ccccc1,6.79% (inactive),–
Cc1ccc(O)c2ncccc12,4.82% (inactive),–
CC(=O)[C@H]1CC[C@H]2[C@@H]3C[C@H](C)C4=CC(=O)CC[C@]4(C)[C@H]3[C@@H](O)C[C@]12C,-3.42% (inactive),–
O=C(OCC(O)CO)c1ccccc1Nc1ccnc2cc(Cl)ccc12 (stereo not given),-7.17% (inactive),–
CCN1CCC[C@H]1CNC(=O)c1c(OC)ccc(Br)c1OC,22.4% (inactive),–
CC(C)COC(=O)c1ccc(N)cc1,-3% (inactive),–
O=C1OCCN1/N=C/c1ccc([N+](=O)[O-])o1,-26% (inactive),–
Oc1ccc(O)cc1,1.76% (inactive),–
C[C@]12C=CC(=O)C=C1CC[C@@H]1[C@@H]2[C@@H](O)C[C@@]2(C)[C@H]1CC[C@]2(O)C(=O)CO,-33.3% (inactive),–
O=C1OC(c2ccc(O)cc2)(c2ccc(O)cc2)c2ccccc21,–,28.2 µM (active)
NCCc1ccn[nH]1,-3.88% (inactive),–
COc1cccc2c1C(=O)c1c(O)c3c(c(O)c1C2=O)C[C@@](O)(C(=O)CO)C[C@@H]3O[C@H]1C[C@H](N)[C@H](O)[C@H](C)O1,–,4.47 µM (active)

SMILES,"activity change, negative = cytotoxicity",Potency
COC1=CC(=O)C[C@@H](C)[C@]12Oc1c(Cl)c(OC)cc(OC)c1C2=O,1.79% (inactive),–
CC(CCc1ccccc1)NCC(O)c1ccc(O)c(C(N)=O)c1 (stereo not given),-1.4% (inactive),–
C#C[C@]1(O)CC[C@H]2[C@@H]3CCc4cc(OC5CCCC5)ccc4[C@H]3CC[C@@]21C,–,20 µM (active)
CCCCC1=NC2(CCCC2)C(=O)N1Cc1ccc(-c2ccccc2-c2nn[nH]n2)cc1,1.01% (inactive),–
O=C(CCN1CCC(c2ccccc2)C1)c1ccc2c(c1)OCCO2 (stereo not given),10.3% (inactive),–
C=CCc1ccc(O)c(OC)c1,3.26% (inactive),–
C[C@]12CC[C@@H]3c4ccc(O)cc4CC[C@H]3[C@@H]1C[C@@H](O)[C@@H]2O,1.67% (inactive),–
O=c1[nH]c(=O)n([C@H]2CCCO2)cc1F,–,inactive
C[C@]12CC[C@H]3[C@@H](CCC4=CC(=O)CC[C@@]43C)[C@@H]1CC[C@@H]2C(=O)CO,-6.84% (inactive),–
CC(=O)OCC(=O)NCCCOc1cccc(CN2CCCCC2)c1,20.5% (inactive),–
OC[C@H]1O[C@@H](n2cnc3c(=S)nc[nH]c32)[C@H](O)[C@@H]1O,–,8.91 µM (active)
CCCCOc1ccc(OCCCN2CCOCC2)cc1,-19.3% (inactive),–
CC(C)n1nc(-c2cc3cc(O)ccc3[nH]2)c2c(N)ncnc21,–,5.01 µM (active) and 2.82 µM (active)
CCCN1CCCC[C@H]1C(=O)Nc1c(C)cccc1C,-0.454% (inactive),–
CC(=O)Oc1ccc2c(c1)CC[C@@H]1[C@@H]2CC[C@]2(C)[C@@H](O)CC[C@@H]12,-15.1% (inactive),–
CC(C)(C)NC(=O)[C@@H]1CN(Cc2cccnc2)CCN1C[C@@H](O)C[C@@H](Cc1ccccc1)C(=O)N[C@H]1c2ccccc2C[C@H]1O,–,inactive
CC(Cc1cccc(C(F)(F)F)c1)NCCOC(=O)c1ccccc1 (stereo not given),-0.0944% (inactive),–
